Bioassay records (PubChem BioAssay)
NS1 function inh = qHTS Assay for Inhibitors of Influenza NS1 Protein Function; hit rate 0.4% among 270,000; Potency, µM (titrated, usually from 46.1 µM), for inactives: at the top dose activity, positive = more growth; calls by dose curve; also: actives are rising curves; nearly all actives have a fitted effect of over 50% in size
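Recovery from NS1-induced slow growth read by OD600 in budding yeast switched to galactose assay medium (pH 6.0, -URA) at 1:100 dilution. Compound 23 nl per well; the matching strain lacking NS1 serves as control.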
Tb PYK inh = qHTS of Trypanosoma Brucei Inhibitors | Potency, µM (titrated, usually from 76.8 µM), inactives show at the top dose activity, negative = inhibition, usual class: inhibitors | AID 624173, 2012 | pyruvate kinase (Trypanosoma brucei), Q57TT1 | TbPYK enzyme, Kinase-Glo Plus ATP luminescence, 45 min | hit rate 0.12% among 410,000; also: % is scaled to controls: 0 for no effect and ±100 for the full control effect; nearly all actives have a fitted effect of over 50% in size
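Luminescence from Kinase-Glo Plus, added after a 45-minute room-temperature reaction, served as the end-point read-out. The enzyme and substrate were preincubated with compound before ADP (130 uM final) initiated turnover. Concentration-effect curves came from normalized qHTS data.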
RE007 growth inh = qHTS Assay for Inhibitors of the HIV-1 protein Vpr | S. pombe RE007 Vpr strain, BacTiter-Glo ATP luminescence, 24 h | Potency, µM (series often up to 92.2 µM), inactives show top-dose activity change, negative = less growth, actives largely listed as inhibitors | hit rate 0.21% among 360,000 | AID 651644, 2012; active = well fitted falling curve with a large enough effect; inconclusive = small, poorly fitted or top-dose-only effect; inactive = no such curve, though single readings can be large or run the other way; also: % is scaled to controls: 0 for no effect and ±100 for the full control effect; nearly all actives have a fitted effect of over 50% in size
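Fission yeast RE007 carrying one integrated HIV-1 vpr copy, seeded at OD 0.01 in PMG+AL medium with 23 nL pinned compound. Grown 24 h at 30 degrees; viability read by BacTiter-Glo luminescence after 5 min.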
LmPK inhibitor = qHTS Assay for Inhibitors of Leishmania Mexicana Pyruvate Kinase (LmPK). Q27686. purified LmPK, Kinase-Glo ATP luminescence, 1 h. Potency, µM (series often up to 57.5 µM), without a hit: at the top dose activity change, negative = inhibition, most hits filed as inhibitors. hit rate 0.37% among 290,000; also: % is scaled to controls: 0 for no effect and ±100 for the full control effect
Target sequence (Q27686 whole entry, looked up): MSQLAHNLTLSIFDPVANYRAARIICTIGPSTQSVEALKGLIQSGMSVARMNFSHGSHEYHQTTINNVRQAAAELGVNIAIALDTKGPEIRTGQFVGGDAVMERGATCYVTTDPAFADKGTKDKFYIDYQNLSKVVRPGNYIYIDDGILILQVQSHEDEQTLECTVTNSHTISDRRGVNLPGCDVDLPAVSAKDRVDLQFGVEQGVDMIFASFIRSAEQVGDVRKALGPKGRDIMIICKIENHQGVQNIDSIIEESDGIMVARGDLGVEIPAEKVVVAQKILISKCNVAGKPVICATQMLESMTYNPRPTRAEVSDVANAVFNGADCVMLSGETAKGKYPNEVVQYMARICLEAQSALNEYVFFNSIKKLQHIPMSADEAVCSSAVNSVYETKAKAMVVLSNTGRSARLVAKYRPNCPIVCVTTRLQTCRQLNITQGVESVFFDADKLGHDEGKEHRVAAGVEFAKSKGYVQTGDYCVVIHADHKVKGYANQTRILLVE
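Purified LmPK (0.1 nM) converted ADP (0.1 mM) to ATP with PEP (0.5 mM) in imidazole buffer pH 7.2 with KCl and MgCl2, 1 h at room temperature. ATP was read by Kinase-Glo luminescence; data normalized to uninhibited and no-enzyme controls.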
* = called active by the depositor; ? = inconclusive; . = no result given; [ ] = dose if it differs, or a comment. The list is not random: actives were taken first. Their share in the collection is about 0.77%. Unless noted, calls follow the shape of the dose curve; as a rule, active = well fitted curve in the direction sought with a large enough effect; inconclusive = small, poorly fitted or top-dose-only effect, or another doubt; inactive = no such curve, though single readings can be large; an effect the other way counts as inactive or inconclusive. Potency is read from the fitted curve at half-maximal effect.

SMILES | NS1 function inh | Tb PYK inh | RE007 growth inh | LmPK inhibitor
CC(=O)N1CCN(C(=O)CCCNC(=O)c2ccc(Cl)cc2)CC1 | . | 1.9% | 10.3% | .
COCCOC(=O)CSc1ncccc1-c1nc2cc(C)c(C)cc2[nH]1 | . | -7.0% | ? | 14.1µM*
O=C(CSC1=NS(=O)(=O)c2ccccc21)Nc1ccccc1 | -113.0% | ? | -24.8% | 22.4µM*
Cc1ccccc1Nc1nnc(SCC2CCCCO2)s1 (stereo unspecified) | -26.7% | -10.1% | -14.4% | ?
Cc1ccc(-c2nnc(-c3cccs3)o2)cc1 | -30.7% | -0.3% | 20µM* | ?
O[C@H]([C@H](O)[C@@H](O)c1nc2ccccc2[nH]1)[C@@H](O)c1nc2ccccc2[nH]1 | -7.6% | . | . | .
O=C1c2ccccc2-c2nnc(-c3ccc(O)cc3)cc21 | 1.1% | -18.3% | -18.2% | 8.91µM*
O=C(COC(=O)c1cccs1)c1ccc2c(c1)OCCO2 | -116.5% | ? | ? | 12.6µM*
O=C(O)[C@H](C1NCCS1)N1Cc2ccccc2C1 (stereo partly specified) | 1.1% | . | . | .
Clc1ccc(-c2nc3ccccc3[nH]2)cn1 | -34.0% | -9.1% | -16.8% | 25.1µM*
COc1ccc(/C(C#N)=C/c2ccccn2)cc1 | -0.9% | -4.4% | . | 8.91µM*
CC1COCC(C)N1C1=C(Cl)C(=O)c2ccccc2C1=O (stereo unspecified) | . | 22.4µM* | 39.8µM* | .
COc1cccc(NC(=O)CSC2=C(C#N)C(c3ccco3)C3=C(CCCC3=O)N2)c1 (stereo unspecified) | -4.0% | -2.4% | 4.2% | -0.4%
CCCOc1ccc(C(=O)CCN2CCN(C(=O)OCC)CC2)cc1 | . | -17.3% | 31.6µM* | -2.9%
Cc1cc(Cc2cc(C)c(N)cc2C)c(C)cc1N | 3.0% | 1.6% | 5.3% | 6.8%
O=C(NC1CC(=O)N(c2ccc(F)cc2)C1)C1CC1 (stereo unspecified) | . | 1.5% | . | .
CC1CCc2c(sc(NC(=O)c3ccc(-c4ccccc4[N+](=O)[O-])o3)c2C#N)C1 (stereo unspecified) | 1.0% | 12.5% | -1.9% | 1.3%
O=C1C(Cl)=C(NCc2ccco2)C(=O)c2ccccc21 | . | -8.0% | 20µM* | .
O=C(O)c1ccc(-c2nnc(-c3ccccc3)o2)cc1 | 3.7% | -26.3% | -17.8% | 12.6µM*
CC(C)Cn1c(=O)c2ccccc2n2c(CCC(=O)N3CCN(c4ccccc4)CC3)nnc12 | . | 5.7% | . | .
CCN1CCOC(CC(=O)Nc2ccc([N+](=O)[O-])cc2)C1=O (stereo unspecified) | -73.5% | 1.0% | 44.7µM* | -2.8%
Cc1cc(-c2ccccc2)nc(-c2ccccc2)c1C | -42.9% | 7.6% | 2.7% | 7.08µM*
COc1cc(OC)c(C2CC(=O)N3CN(c4ccccc4)CSC3=C2C#N)cc1OC (stereo unspecified) | -84.7% | 8.91µM* | 8.7% | 8.0%
Cc1ccc(C(=O)Nc2ccc3c(c2)OCO3)cc1 | -53.3% | -16.8% | -13.4% | 22.4µM*
O=c1c2ccccc2c(-c2cccc(C(F)(F)F)c2)nn1-c1ccccc1 | 4.9% | 4.0% | -0.9% | 9.2%
SMILES | NS1 function inh | Tb PYK inh | RE007 growth inh | LmPK inhibitor
O=C(Nc1c2c(nn1-c1ccc(Cl)cc1)CS(=O)(=O)C2)c1ccccc1F | . | 2.5% | . | .
COc1ccc(S(=O)(=O)N(CC(=O)NN=C2CCN(C)CC2)c2ccc(C)cc2)cc1OC | 27.1% | -2.1% | 3.8% | -6.2%
CCc1cccc(NC(=O)c2coc(=O)c3ccccc23)c1 | . | -4.1% | . | .
CC1=C/C(=C(\c2cc(C)c(O)c(Br)c2)c2ccccc2S(=O)(=O)O)C=C(Br)C1=O | -7.5% | ? | ? | 7.94µM*
Cc1n[nH]c(=S)n1-c1ccccc1 | 3.8% | ? | -16.5% | 3.1%
COc1cc(NC(=O)c2cc(-c3cccc(OC)c3)n[nH]2)cc(OC)c1 | . | -2.4% | . | .
COc1ccc(N2C(=O)CC(Sc3nnc(-c4ccccc4)o3)C2=O)cc1 (stereo unspecified) | -237.2% | . | -14.3%[3.69 µM] | 2.3%
CO/C=C(/C(=O)OC)c1ccccc1Oc1cc(Oc2ccccc2C#N)ncn1 | . | 0.0%[157 µM] | . | .
CCCNC(=O)c1nnsc1S(=O)c1ccc(Cl)cc1 (stereo unspecified) | . | -12.5% | 3.55µM* | -4.5%
Cc1cc(Cc2cc(C)c(N)cc2N)c(N)cc1N | 8.91µM* | . | . | .
N/C(=N\OC(=O)c1cccc([N+](=O)[O-])c1)c1ccccn1 | . | -7.5% | -11.9% | -7.7%
c1cc(CSc2ncnc3nc[nH]c23)ccn1 | -2.8% | . | . | .
CCCCOc1ccc(C(=O)Nc2cccc(C)n2)cc1 | -107.7% | -11.2% | -23.1% | ?
